Laboratory results taken from PubChem BioAssay AID1159580 (chemical genetic matrix, 2015).
Among all 5,500 compounds or so, about 2,000 (36%) were called active. Inconclusive results (about 18%) are left out. No stated cut-off is given here; in the data, active means normalized growth mostly below about 0.91 (no sharp cut-off); inconclusive means no clear call, values can overlap the other calls; inactive means mostly above about 0.92. The list shows a part of the results.

Assay: chemical genetic growth profiling, strain panel (AID 1159580);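 further: tested at 20 µM; growth read once vehicle control cultures reached saturation at 30 °C; 1 = growth at the plate median or of vehicle wells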
Conditions: S. cerevisiae deletion strains, growth OD

Measured: normalized growth

O=c1cc(-c2ccc(O)c(O)c2)oc2cc(O)cc(O)c12
inactive: locus YAL040C, strain CLN3, stronger effect = lower value 1.02 | locus YCL061C, strain MRC1 (second series), stronger effect = lower value 0.989 | locus YDR150W, strain NUM1, stronger effect = lower value 0.964 | locus YDR363W, strain ESC2, stronger effect = lower value 1.02 | locus YER002W, strain NOP16, stronger effect = lower value 1.01 | locus YGR078C, strain PAC10, stronger effect = lower value 0.989 | locus YJR075W, strain HOC1, stronger effect = lower value 0.984 | locus YMR263W, strain SAP30, stronger effect = lower value 1 | locus YNL175C, strain NOP13, stronger effect = lower value 1.01 | locus YNL197C, strain WHI3, stronger effect = lower value 1.02 | locus YNL224C, strain SQS1, stronger effect = lower value 1.03 | locus YOR083W, strain WHI5 (second series), stronger effect = lower value 0.966 | locus YPL241C, strain CIN2, stronger effect = lower value 0.997
